This note sets out measurements from PubChem BioAssay.

Assay [1] in a line: small molecules captured by biotinylated probe aFSTL3 – biochemical, small-molecule microarray, fluorescence 635/667, stem cell growth factor project, primary screen (AID 1064).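 Note: measures binding of the biotinylated anti-FSTL3 antibody to printed compounds.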 Conditions: higher = more signal.
Assay [2] is described as follows: binders from COS7 lysate, DM2A8 probe, primary screen, torsin A project, cell lysate, small-molecule microarray, fluorescence 635/667 (AID 1065). Conditions: higher = more signal, COS7 lysate expressing mutant human TOR1A.
Assay [3] is described as follows: small molecules captured by biotinylated probe aFGF2 – biochemical, small-molecule microarray, fluorescence 635/667, stem cell growth factor project, primary screen (AID 1067).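 Note: measures binding of biotinylated aFGF2 protein to printed compounds on slides; z-score merges feature fluorescence and signal-to-noise across triplicate slides.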 Conditions: higher = more signal.
Assay [4] is described as follows: small molecules captured by biotinylated probe aFGF10 – biochemical, small-molecule microarray, fluorescence 635/667, stem cell growth factor project, primary screen (AID 1071).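 Note: score merges 667 nm spot intensity and signal to noise from triplicate slides.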 Conditions: higher = more signal.
The target of assay [5] is Neurogenic locus notch homolog protein 2 (Homo sapiens) (UniProt Q04721). Nature of the assay: small molecules binding Notch2 protein – biochemical, small-molecule microarray, 635 nm fluorescence, stem cell growth factors, primary screen (AID 1073). Conditions: higher = more signal.
For assay [6], the target named is Pro-neuregulin-1, membrane-bound isoform (Homo sapiens) (UniProt Q02297). The assay is described as follows: small molecules binding neuregulin-1 protein – biochemical, small-molecule microarray, fluorescence 635/667, psychiatric disease protein project, primary screen (AID 1075).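 Note: score combines 667 nm spot fluorescence with signal to noise.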 Conditions: NRG1 binding, 635 nm fluorescence, higher = more signal.
Chain of Pro-neuregulin-1, membrane-bound isoform (Homo sapiens) (Q02297 whole entry, looked up, the tested form may be a part, canonical isoform): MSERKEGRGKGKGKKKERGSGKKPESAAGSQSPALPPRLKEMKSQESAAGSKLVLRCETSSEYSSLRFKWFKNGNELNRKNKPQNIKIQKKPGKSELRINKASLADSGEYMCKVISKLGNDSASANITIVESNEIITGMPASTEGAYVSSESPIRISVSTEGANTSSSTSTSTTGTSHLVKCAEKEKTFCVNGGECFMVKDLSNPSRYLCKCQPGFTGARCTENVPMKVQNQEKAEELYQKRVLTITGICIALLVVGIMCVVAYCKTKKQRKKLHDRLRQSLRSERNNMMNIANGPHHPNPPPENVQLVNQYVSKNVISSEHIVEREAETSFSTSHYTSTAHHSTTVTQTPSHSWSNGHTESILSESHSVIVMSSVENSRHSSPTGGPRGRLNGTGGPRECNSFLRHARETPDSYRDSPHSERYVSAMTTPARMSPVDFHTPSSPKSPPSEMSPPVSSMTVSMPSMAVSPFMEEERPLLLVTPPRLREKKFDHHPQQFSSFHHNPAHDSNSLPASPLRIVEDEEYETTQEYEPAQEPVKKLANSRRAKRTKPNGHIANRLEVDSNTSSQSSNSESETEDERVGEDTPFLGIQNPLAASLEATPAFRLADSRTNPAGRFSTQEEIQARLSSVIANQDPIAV
The test system of assay [7] is Neuregulin-1 EGF-like domain. Nature of the assay: small molecules binding NRG1 EGF domain – biochemical, small-molecule microarray, 635 nm fluorescence, primary screen (AID 1081).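 Note: binding of the protein to compounds printed on small-molecule microarray slides.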 Conditions: higher = more signal.
The nature of assay [8]: FRG1 expression reporter modulators in myotubes – cell-based, C2C12 myotubes, firefly/Renilla luciferase, luminescence, FRG1 inhibition for FSHD, primary screen (AID 1084). Conditions: FRG1 promoter luciferase, higher = more signal, called active from +8 up or from −8 down.
The nature of assay [9]: small molecules captured by biotinylated probe aFST – biochemical, small-molecule microarray, fluorescence 635/667, stem cell growth factor project, primary screen (AID 1086).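 Note: score merges 667 nm fluorescence with signal-to-noise of each printed compound spot.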 Conditions: higher = more signal.
The nature of assay [10]: binders of probe aHhip on microarray, primary screen, stem cell growth factor project, biochemical, small-molecule microarray, fluorescence 635/667 (AID 1087).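 Note: score merges spot fluorescence at 667nm with spot signal to noise ratio.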 Conditions: higher = more signal.
Assay [11] has as its system PRMT1 (protein arginine N-methyltransferase 1). Nature of the assay: small molecules binding arginine methyltransferase PRMT1 – biochemical, small-molecule microarray, 635 nm fluorescence, primary screen (AID 1088).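 Note: binding of Prmt1 protein to compounds spotted on small-molecule microarray slides.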 Conditions: higher = more signal.
The nature of assay [12]: growth effects on S. cerevisiae YJM789 – YJM789 clinical isolate, OD600, 24 h, basal, primary screen (AID 1089).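 Note: growth of clinical yeast isolate S. cerevisiae YJM 789 seeded 1000 cells per well; test concentration not given here.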 Conditions: higher = more signal, called active from +8 up or from −8 down.
Assay [13] is described as follows: S. pombe growth modifiers, basal conditions – strain 972, OD600, 24 h, no modulator, primary screen (AID 1090).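 Note: basal condition with compound alone and no growth modifier present; test concentration not given here.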 Conditions: S. pombe 972 growth, higher = more signal, called active from +8 up or from −8 down.
The nature of assay [14]: budding yeast growth modifiers under rapamycin – strain BY4716, OD600, 96 h, primary screen (AID 1091). Note: test concentration not given here. Conditions: S. cerevisiae BY4716 + rapamycin, higher = more signal, called active from +8 up or from −8 down.
In assay [15] the target is Torsin-1A-interacting protein 2 (Homo sapiens) (UniProt Q8NFQ8). The assay is described as follows: small molecules binding lysate-expressed LULL1 – cell lysate, human LULL1 lysate, 635/667 nm fluorescence, primary screen (AID 1092).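 Note: score merges per-feature 667 nm fluorescence with signal-to-noise.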 Conditions: small-molecule microarray, hLULL1 lysate binding, 635 nm fluorescence; higher = more signal.
Chain of Torsin-1A-interacting protein 2 (Homo sapiens) (Q8NFQ8 whole entry, looked up): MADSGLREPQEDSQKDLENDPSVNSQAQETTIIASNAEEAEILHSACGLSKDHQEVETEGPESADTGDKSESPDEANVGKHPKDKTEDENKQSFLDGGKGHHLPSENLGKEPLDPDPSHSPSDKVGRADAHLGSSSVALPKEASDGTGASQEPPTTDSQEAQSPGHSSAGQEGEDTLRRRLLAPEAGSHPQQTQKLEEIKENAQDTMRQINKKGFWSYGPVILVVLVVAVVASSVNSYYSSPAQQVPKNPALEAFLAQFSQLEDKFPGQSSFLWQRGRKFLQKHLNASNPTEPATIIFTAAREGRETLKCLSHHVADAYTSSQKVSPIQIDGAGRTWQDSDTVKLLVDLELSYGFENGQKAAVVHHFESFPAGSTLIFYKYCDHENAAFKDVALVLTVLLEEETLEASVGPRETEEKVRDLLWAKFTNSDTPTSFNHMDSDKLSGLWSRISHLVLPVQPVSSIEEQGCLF
A short description of assay [16]: optical density change of DRC41 E. coli – strain DRC41, OD650, 24 h, E. coli filamentation project, primary screen (AID 1093).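 Note: MC1000 strain lacking acrAB efflux and sulA so SOS filamentation is blocked; test concentration not given here.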 Conditions: E. coli DRC41 growth, higher = more signal, called active from +8 up or from −8 down.
Assay [17] in a line: probe aLefty2 binding to arrayed compounds – biochemical, biotinylated probe, 635/667 nm fluorescence, primary screen (AID 1094).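 Note: score merges spot fluorescence near 667 nm with spot signal-to-noise ratio.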 Conditions: small-molecule microarray, higher = more signal.
Assay [18] deals with Noggin (protein binding on small-molecule microarray). The assay is described as follows: small molecules binding Noggin protein – biochemical, 635/667 nm fluorescence, primary screen (AID 1095).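 Note: score merges 667 nm feature fluorescence with signal to noise over triplicate slides.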 Conditions: 635 nm fluorescence, higher = more signal.
Assay [19] deals with Neurogenic locus notch homolog protein 3 (Homo sapiens) (UniProt Q9UM47). Nature of the assay: small molecules binding NOTCH3 protein – biochemical, 635/667 nm fluorescence, primary screen (AID 1096). Conditions: small-molecule microarray, 635 nm fluorescence, higher = more signal.
Chain of Neurogenic locus notch homolog protein 3 (Homo sapiens) (Q9UM47 whole entry, looked up): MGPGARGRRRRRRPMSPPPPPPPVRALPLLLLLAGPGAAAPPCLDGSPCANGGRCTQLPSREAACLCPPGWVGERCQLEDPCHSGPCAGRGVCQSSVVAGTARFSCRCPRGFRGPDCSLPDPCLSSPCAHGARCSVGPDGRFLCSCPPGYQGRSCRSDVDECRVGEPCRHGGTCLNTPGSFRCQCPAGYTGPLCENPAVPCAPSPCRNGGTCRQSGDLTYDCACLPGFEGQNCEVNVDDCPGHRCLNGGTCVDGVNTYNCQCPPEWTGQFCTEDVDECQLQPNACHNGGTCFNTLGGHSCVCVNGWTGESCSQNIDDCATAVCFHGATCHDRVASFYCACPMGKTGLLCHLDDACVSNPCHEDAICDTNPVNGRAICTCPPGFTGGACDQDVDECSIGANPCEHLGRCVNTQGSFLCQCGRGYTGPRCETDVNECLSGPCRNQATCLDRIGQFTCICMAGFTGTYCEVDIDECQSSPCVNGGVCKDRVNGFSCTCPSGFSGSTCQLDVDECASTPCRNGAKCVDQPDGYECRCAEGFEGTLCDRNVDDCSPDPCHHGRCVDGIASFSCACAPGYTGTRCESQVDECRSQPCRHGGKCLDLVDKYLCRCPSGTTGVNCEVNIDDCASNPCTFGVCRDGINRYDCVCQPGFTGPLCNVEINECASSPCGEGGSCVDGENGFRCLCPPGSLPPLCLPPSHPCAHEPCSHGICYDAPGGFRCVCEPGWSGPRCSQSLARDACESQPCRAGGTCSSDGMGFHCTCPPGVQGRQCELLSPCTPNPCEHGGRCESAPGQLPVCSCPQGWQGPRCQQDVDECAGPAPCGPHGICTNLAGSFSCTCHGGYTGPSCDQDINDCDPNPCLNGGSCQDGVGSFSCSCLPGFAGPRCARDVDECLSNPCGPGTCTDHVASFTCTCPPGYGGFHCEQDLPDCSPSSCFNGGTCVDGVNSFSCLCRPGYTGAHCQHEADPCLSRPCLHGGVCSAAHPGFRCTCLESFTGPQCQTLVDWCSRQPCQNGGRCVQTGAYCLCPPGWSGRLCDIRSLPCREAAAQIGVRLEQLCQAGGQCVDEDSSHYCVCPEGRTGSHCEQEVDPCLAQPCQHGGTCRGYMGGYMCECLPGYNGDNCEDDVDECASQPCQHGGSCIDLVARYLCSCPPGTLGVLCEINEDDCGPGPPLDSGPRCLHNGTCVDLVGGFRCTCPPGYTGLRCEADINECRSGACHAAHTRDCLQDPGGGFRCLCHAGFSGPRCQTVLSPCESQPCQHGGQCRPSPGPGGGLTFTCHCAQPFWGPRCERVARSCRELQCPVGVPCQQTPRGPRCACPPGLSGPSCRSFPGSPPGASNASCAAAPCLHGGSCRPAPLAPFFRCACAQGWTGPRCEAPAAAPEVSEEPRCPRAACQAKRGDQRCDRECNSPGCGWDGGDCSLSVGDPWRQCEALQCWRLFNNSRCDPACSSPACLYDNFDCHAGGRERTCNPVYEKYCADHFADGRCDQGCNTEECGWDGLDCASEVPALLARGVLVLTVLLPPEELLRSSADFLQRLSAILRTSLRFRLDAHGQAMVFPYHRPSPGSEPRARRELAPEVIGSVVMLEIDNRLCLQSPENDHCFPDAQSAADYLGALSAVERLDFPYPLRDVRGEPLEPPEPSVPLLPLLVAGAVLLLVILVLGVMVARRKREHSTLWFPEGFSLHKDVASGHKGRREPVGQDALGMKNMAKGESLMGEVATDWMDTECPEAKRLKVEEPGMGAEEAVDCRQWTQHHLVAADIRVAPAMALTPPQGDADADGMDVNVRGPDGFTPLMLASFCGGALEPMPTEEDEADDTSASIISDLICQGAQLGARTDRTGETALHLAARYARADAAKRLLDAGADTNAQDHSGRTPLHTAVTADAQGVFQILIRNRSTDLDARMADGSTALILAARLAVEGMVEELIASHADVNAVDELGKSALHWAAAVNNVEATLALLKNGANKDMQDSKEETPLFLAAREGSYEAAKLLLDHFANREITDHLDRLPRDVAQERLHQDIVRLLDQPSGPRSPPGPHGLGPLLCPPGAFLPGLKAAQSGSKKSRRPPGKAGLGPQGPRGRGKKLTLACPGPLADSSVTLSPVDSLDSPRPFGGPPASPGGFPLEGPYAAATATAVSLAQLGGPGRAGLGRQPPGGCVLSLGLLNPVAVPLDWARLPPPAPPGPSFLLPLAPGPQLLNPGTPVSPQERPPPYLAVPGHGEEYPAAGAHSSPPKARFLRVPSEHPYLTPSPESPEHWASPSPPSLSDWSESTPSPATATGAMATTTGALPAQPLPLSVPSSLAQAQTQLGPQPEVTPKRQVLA
A short description of assay [20]: probe aEGFR binding to arrayed compounds – biochemical, biotinylated probe, 635/667 nm fluorescence, primary screen (AID 1097).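 Note: probe is a biotinylated anti-EGFR antibody binding compounds printed on slides; score combines fluorescence near 667 nm and signal to noise of each spot.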 Conditions: small-molecule microarray, higher = more signal.

Calls of active or inactive are those of the source.

`CO[C@H]1O[C@H](CO)[C@@H](OC(=O)Nc2ccc3c(c2)OCO3)[C@H](OC(=O)c2cc3ccccc3[nH]2)[C@H]1OC(=O)c1cc2ccccc2[nH]1`: the composite z-score in assay [1] is -0.0446; in assay [2], -0.152; in assay [3], -0.0047; in assay [4] it was 0.236; in assay [5] it was -0.904; in [6] it was 0.386. Moreover, the composite z-score in assay [7] was 0.514; in [9], -0.598; in assay [10], 0.0623; in assay [11], 0.391; in assay [15] it was -0.33; in [17] it was 0.0204. For the same molecule, the results for the composite z-score in assay [18], in [19] and in assay [20] were 0.111, 0.123 and -0.0828, respectively. Also, the z-score in assay [8] is 1.13 (inactive); in assay [12] it was -2.1 (inactive); in assay [13] it was -0.908 (inactive); in assay [14], 0.489 (inactive); in assay [16], 0.382 (inactive).
In the case of `C=C(/C(=C/C[C@H](OC(C)=O)c1cccc(OCCO)c1)c1cnc2ccccc2c1)C(C)C`, the composite z-score in assay [1] is -0.104; in [2], 0.21; in assay [3], -0.108; in [4], 0.459; in assay [5] it was 1.56; in assay [6] it was 0.35. Also, the composite z-score in assay [7] is 0.914; in assay [9], -0.241; in assay [10] it was -0.0618; in assay [11], 0.684; in assay [15], 1.03; in [17], -0.0888. Also, the values for the composite z-score in [18], in [19] and in [20] were 0.608, 0.778 and 0.386, respectively. Further, the z-score in assay [8] was -0.127 (inactive); in assay [12] it was 1.9 (inactive); in assay [13], -0.3 (inactive); in assay [14], 1.35 (inactive); in [16], 0.172 (inactive).
Regarding `O=C1OCC=C[C@H]2OC34C=CCN(Cn5nnc6ccccc65)C(=O)[C@H]3N(CCCO)C(=O)[C@@H]4[C@@H]12` (stereo not given in full), the composite z-score is 0.466 in [1]; -0.772 in [2]; -0.0015 in [3]; 0.0131 in [4]; -1.04 in assay [5]; 1.09 in [6]. Also, the composite z-score in assay [7] was 1.54; in assay [9] it was -0.772; in assay [10], -0.0618; in [11], -0.169; in assay [15], 0.433; in assay [17], -0.217. For the same molecule, the composite z-score in [18] is -0.2; in assay [19], -0.579; in assay [20], -0.356. The z-score in [8] is 0.67 (inactive); in [12] it was 0.465 (inactive); in assay [13] it was -0.883 (inactive); in assay [14] it was -0.437 (inactive); in assay [16], 1.93 (inactive).
Turning to `C[N+](C)(C)CCCCCCNC(=O)[C@H]1C[C@H]2C(=O)NCC(=O)N2[C@H]1c1ccc(O)cc1`, the composite z-score is -0.411 in assay [1]; 0.71 in assay [2]; -0.0973 in [3]; 0.776 in [4]; 0.0422 in [5]; 1.52 in assay [6]. In addition, the composite z-score in assay [7] is 1.17; in assay [9], 0.358; in assay [10] it was -0.744; in assay [11] it was 1.46; in assay [15], 2.88; in assay [17], -0.413. For the same molecule, the composite z-score in assay [18] is 1.6; in assay [19], 1.05; in assay [20], -0.12. Further, the z-score was 4.03 (inactive) in assay [8]; -0.374 (inactive) in assay [12]; 0.332 (inactive) in assay [13]; -0.489 (inactive) in assay [14]; 0.376 (inactive) in [16].
In the case of `O=C1O[C@@H](c2ccccc2)[C@@H](c2ccccc2)N2[C@@H](c3ccc(O)cc3)[C@]3(C(=O)Nc4ccc(C#CC5(O)CCCCCC5)cc43)[C@@H](C(=O)NC[C@H](O)c3ccccc3)[C@H]12`, the composite z-score in assay [1] is 0.107; in assay [2] it was -0.363; in assay [3], -0.0255; in assay [4], 0.753; in assay [5] it was -0.226; in [6], 1.02. In addition, the composite z-score was 0.538 in assay [7]; -0.405 in assay [9]; -0.236 in assay [10]; 1.26 in assay [11]; 2.05 in assay [15]; -0.242 in assay [17]. Further, the composite z-score in [18] is -0.0578; in assay [19], -0.0872; in [20] it was -0.162. Besides, the z-score is 0.106 (inactive) in assay [8]; 0.21 (inactive) in [12]; -0.0625 (inactive) in assay [13]; 1.24 (inactive) in [14]; -0.255 (inactive) in assay [16].
